Results on 26 compounds are retold here after the supplement of paper PMC13380429.

Experiment [1] concerns Vero E6 infected with SARS-CoV-2. Nature of the experiment: morphology score (similarity to uninfected cells); higher = more like uninfected cells. The following applies: 24 h.
Experiment [2] shares this test system. Nature of the experiment: SARS-CoV-2 infection rate relative to infected DMSO; higher = more infection, active = 60 or less. Particulars: 24 h.

`CN1CCN(CCCCN2C(=O)CN(/N=C/c3ccc(-c4ccc(Cl)cc4)o3)C2=O)CC1` [azimilide] (10 µM): in experiment [1], the morphology score is 0.0199. Further, the SARS-CoV-2 infection rate in experiment [2] is 102% (inactive).

For the compound `CC1=C(C(=O)O)N2C(=O)[C@@H](NC(=O)[C@H](N)c3ccc(O)cc3)[C@H]2SC1` [cefadroxil] (10 µM), the morphology score in experiment [1] is -0.016. Also, in experiment [2], the SARS-CoV-2 infection rate is 108% (inactive).

`COc1cc2ncnc(Nc3cccc(Cl)c3F)c2cc1OC(=O)N1CCN(C)C[C@H]1C` (10 µM) gave a morphology score in experiment [1] of -0.178. Moreover, in experiment [2], the SARS-CoV-2 infection rate is 114% (inactive).

For `CC(=O)N(C)c1cccc(-c2ccnc3c(C(=O)c4cccs4)cnn23)c1` [indiplon] (10 µM), in experiment [1], the morphology score was -0.213. In experiment [2], the SARS-CoV-2 infection rate was 116% (inactive).

Turning to `CC(C)n1cnc2c(NCCc3ccc(O)cc3)nc(-c3csc4ccccc34)nc21` [stemregenin-1] (10 µM), the morphology score in experiment [1] turned out to be 0.692. In addition, the SARS-CoV-2 infection rate in experiment [2] is 67% (inactive).

In experiment [1], `C[C@H](N)C(=O)O` [L-alanine] (10 µM) came in with a morphology score of -0.118. In experiment [2], the SARS-CoV-2 infection rate is 111% (inactive).

`Cc1onc(-c2ccccc2Cl)c1C(=O)N[C@@H]1C(=O)N2[C@@H]1SC(C)(C)[C@@H]2C(=O)O` [cloxacillin] (10 µM) registered a morphology score in experiment [1] of 0.00481. Besides, in experiment [2], the SARS-CoV-2 infection rate was 99.5% (inactive).

The compound `COc1ccccc1N1CCN(CCN(C(=O)C2CCCCC2)c2ccccn2)CC1` (10 µM) gave a morphology score in experiment [1] of 0.0947. Also, the SARS-CoV-2 infection rate in experiment [2] is 118% (inactive).

Regarding `O=[N+]([O-])O[C@H]1CO[C@H]2[C@@H]1OC[C@H]2O[N+](=O)[O-]` [isosorbide-dinitrate] (10 µM), the morphology score in experiment [1] is 0.0765. Moreover, the SARS-CoV-2 infection rate in experiment [2] is 112% (inactive).

Take `CC(=O)N(O)[C@@H]1c2cc(C#N)ccc2OC(C)(C)[C@H]1O` (10 µM): the morphology score in experiment [1] was determined as 0.477. In experiment [2], the SARS-CoV-2 infection rate is 59% (active).

Compound `O=C1C=Cc2cc(Br)ccc2C1=O` [bonaphthone] (10 µM) showed a morphology score in experiment [1] of -0.0263. Further, the SARS-CoV-2 infection rate in experiment [2] was 103% (inactive).

As to `Cc1c(N)nc([C@H](CC(N)=O)NC[C@H](N)C(N)=O)nc1C(=O)N[C@H](C(=O)N[C@H](C)[C@@H](O)[C@H](C)C(=O)N[C@H](C(=O)NCCc1nc(-c2nc(C(=O)NCCCNCCCCN)cs2)cs1)[C@@H](C)O)[C@@H](O[C@@H]1O[C@@H](CO)[C@@H](O)[C@H](O)[C@@H]1O[C@@H]1O[C@H](CO)[C@@H](O)[C@H](OC(N)=O)[C@@H]1O)c1cnc[nH]1` [bleomycetin] (0.833333 µM), in experiment [1], the morphology score was determined as 0.128. Besides, in experiment [2], the SARS-CoV-2 infection rate is 111% (inactive).

Consider `CCCc1cc(C(N)=S)ccn1` [protionamide] (10 µM), for which the morphology score in experiment [1] is 0.198. In addition, the SARS-CoV-2 infection rate in experiment [2] was 98% (inactive).

In experiment [1], `CC(C)C[C@@H](C=O)NC(=O)[C@H](CC(C)C)NC(=O)[C@H](CC(C)C)NC(=O)OCc1ccccc1` (10 µM) displayed a morphology score of 0.514. The SARS-CoV-2 infection rate in experiment [2] was 66% (inactive).

Compound `CC(=O)O[C@@H]1C[C@H]2C(C)(C)C(=O)C=C[C@]2(C)[C@H]2CC[C@@]3(C)[C@H](c4ccoc4)OC(=O)[C@H]4O[C@]43[C@@]21C` [gedunin] (10 µM) yielded a morphology score in experiment [1] of 0.145. The SARS-CoV-2 infection rate in experiment [2] is 106% (inactive).

The compound `O=C(Nc1ccccc1)OCC(CN1CCCCC1)OC(=O)Nc1ccccc1` (configuration not stated) [diperodon] (10 µM) registered a morphology score in experiment [1] of -0.0894. Also, the SARS-CoV-2 infection rate in experiment [2] was 108% (inactive).

For the compound `CCOC(=O)c1ccc(O)cc1` [ethyl-paraben] (10 µM), in experiment [1], the morphology score was -0.0381. The SARS-CoV-2 infection rate in experiment [2] was 104% (inactive).

The compound `COc1cc(OCc2cccc(-c3ccccc3)c2C)cc(OC)c1CN1CCCC[C@H]1C(=O)O` [PD1-PDL-inhibitor-1] (10 µM) showed a morphology score in experiment [1] of 0.00556. Moreover, the SARS-CoV-2 infection rate in experiment [2] is 95% (inactive).

The compound `COc1cc(OC)c(/C=C/S(=O)(=O)Cc2ccc(OC)c(OP(=O)(O)O)c2)c(OC)c1` [briciclib] (0.833333 µM) displayed a morphology score in experiment [1] of -0.0884. Also, in experiment [2], the SARS-CoV-2 infection rate was 92% (inactive).

Take `CCC[C@H](N[C@@H](C)C(=O)N1[C@H](C(=O)O)C[C@@H]2CCCC[C@@H]21)C(=O)O` [perindoprilat] (10 µM): the morphology score in experiment [1] is 0.276. Moreover, the SARS-CoV-2 infection rate in experiment [2] was 104% (inactive).

Consider `c1ccc2c(c1)OC[C@H](CNCCCOc1ccc3c(c1)OCO3)O2` [osemozotan] (10 µM), for which, in experiment [1], the morphology score is 0.0986. For the same compound, in experiment [2], the SARS-CoV-2 infection rate is 106% (inactive).

Compound `CN1CCN(c2nc3ccccc3nc2Cl)CC1` (10 µM) displayed a morphology score in experiment [1] of 0.162. For the same compound, in experiment [2], the SARS-CoV-2 infection rate is 102% (inactive).

In experiment [1], `CN1C(C(=O)Nc2ccccn2)=C(O)c2ccccc2S1(=O)=O` [piroxicam] (10 µM) registered a morphology score of 0.184. Moreover, the SARS-CoV-2 infection rate in experiment [2] is 98.5% (inactive).

Take `C[C@@]1(O)[C@H](O)[C@@H](CO)O[C@H]1n1cnc2c(NC3CCCC3)nc(Cl)nc21` (10 µM): the morphology score in experiment [1] worked out at 0.0826. In addition, the SARS-CoV-2 infection rate in experiment [2] was 102% (inactive).

The compound `C[C@H]1CCc2c(cc(Br)c(F)c2Br)N1C=O` (10 µM) registered a morphology score in experiment [1] of 0.0995. For the same compound, the SARS-CoV-2 infection rate in experiment [2] was 94.5% (inactive).

Compound `C[C@H]1COC2=C1C(=O)C(=O)c1c2ccc2c1CCCC2(C)C` [cryptotanshinone] (10 µM) yielded a morphology score in experiment [1] of 0.0318. Further, in experiment [2], the SARS-CoV-2 infection rate was 100% (inactive).
